# FLuc modulator: qHTS profiling assay for firefly luciferase inhibitor/activator using purifed enzyme and Km concentrations of substrates (counterscreen for miR-21 project) | Luciferin 4-monooxygenase (Photinus pyralis), P08659 | purified FLuc, Km substrates, luminescence inhibition | Potency, µM (series often up to 57.5 µM), without a hit: top-dose activity change, negative = inhibition, actives largely listed as inhibitors | 6.9% of 360,000 active | AID 588342, 2011;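 note: plate controls were vehicle for no effect and reference inhibitor for full effect; nearly all actives have a fitted effect of over 55% in size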
# Target sequence (P08659 whole entry, looked up): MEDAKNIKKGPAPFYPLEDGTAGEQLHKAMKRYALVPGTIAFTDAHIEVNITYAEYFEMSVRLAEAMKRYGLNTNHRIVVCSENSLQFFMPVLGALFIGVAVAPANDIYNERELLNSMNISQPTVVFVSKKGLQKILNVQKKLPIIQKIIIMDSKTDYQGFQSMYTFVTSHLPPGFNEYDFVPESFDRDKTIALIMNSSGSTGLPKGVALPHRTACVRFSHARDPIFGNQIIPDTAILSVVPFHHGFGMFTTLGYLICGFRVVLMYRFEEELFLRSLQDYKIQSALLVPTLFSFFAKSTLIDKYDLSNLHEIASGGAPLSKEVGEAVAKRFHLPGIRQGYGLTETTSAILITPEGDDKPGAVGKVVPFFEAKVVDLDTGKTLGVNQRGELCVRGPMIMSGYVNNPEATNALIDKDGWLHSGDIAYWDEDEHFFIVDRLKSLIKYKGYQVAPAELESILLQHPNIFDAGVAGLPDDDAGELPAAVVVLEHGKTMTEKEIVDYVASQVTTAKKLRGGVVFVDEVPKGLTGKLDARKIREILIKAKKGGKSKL
#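 Purified P. pyralis luciferase (10nM final) with 10uM D-luciferin and 10uM ATP (Km levels) in 50mM Tris acetate pH 7.5, 10mM Mg acetate, 0.01% Tween-20, 0.05% BSA; qHTS 6-point titration, ~60 µM downward; luminescence read.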
# SMN2 splice up: qHTS Assay for Enhancers of SMN2 Splice Variant Expression. HEK293 SMN2-luciferase splicing reporter, luminescence, 30-36 h. Potency, µM (highest dose often 46.1 µM), without a hit: at the top dose activity change, positive = activation, hits mostly activators. 2.8% of 210,000 active. AID 1458, 2008; note: % of control where 0% means no effect; nearly all actives have a fitted effect of over 55% in size
#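 HEK293 cells carry an SMN2 minigene-luciferase reporter in which exon 7 inclusion puts luciferase in frame. Cells were seeded at 2000 cells/well, attached for 10-12 hours, then exposed to compounds for 30-36 hours at 37C before ONE-Glo luminescence.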
# NPC1 promoter act: qHTS Assay for NPC1 Promoter Activators; Huh7 NPC1 promoter luciferase reporter, 24 h; Potency, µM (series often up to 9.22 µM), without a hit: top-dose activation, actives largely listed as activators; 2.4% of 320,000 active; AID 485313, 2010; note: % of control where 0% means no effect; nearly all actives have a fitted effect of over 60% in size
#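 Luminescence from an NPC1 promoter-driven luciferase reporter in stably transfected Huh7 cells was measured after 24 h compound treatment at 37 °C, followed by 10 min ambient incubation with luciferase detection reagent.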
# Rab9 prom act: qHTS Assay for Rab9 Promoter Activators | Huh7 Rab9 promoter-luciferase reporter, luminescence, 24 h | Potency, µM (doses to about 9.22 µM), for inactives: top-dose activation, negative = inhibition, most hits filed as activators | 2.8% of 320,000 active | AID 485297, 2010; note: % of control where 0% means no effect; nearly all actives have a fitted effect of over 60% in size
#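 Cells were plated at 1500 per well in reduced-serum medium with 10% FBS and left 2 h. Compound in DMSO was then added for 24 h at 37 °C. Reporter signal was read by luminescence after 10 min with luciferase detection reagent.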
# Luc counter: Counterscreen for Luciferase (Kinase-Glo TM) Inhibition. AID 1379, 2008. Kinase-Glo luciferase, ATP luminescence, 8 min. Potency, µM (series often up to 38.3 µM), inactives show at the top dose activity change, negative = inhibition, usual class: inhibitors. 0.28% of 200,000 active. Luciferin 4-monooxygenase (Photuris pensylvanica), Q27757; note: % is set by controls: 0 for no effect and ±100 for the full control effect; nearly all actives have a fitted effect of over 60% in size
#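 Inhibition of Kinase-Glo luciferase light generation was assessed at 10 uM ATP in pH 7.2 imidazole buffer, with luminescence measured after eight minutes at ambient temperature.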
# ELG1 genotox: qHTS screen for small molecules that induce genotoxicity in human embryonic kidney (HEK293T) cells expressing luciferase-tagged ELG1; HEK293T ELG1-luciferase reporter, luminescence, 16 h; Potency, µM (top dose mostly 46 µM), for inactives: at the top dose activity change, positive = activation, actives largely listed as activators; 1.3% of 330,000 active; AID 504466, 2011; note: % of control where 0% means no effect; nearly all actives have a fitted effect of over 60% in size
#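 Quantitative HTS format in 1536-well plates. HEK293T ELG1-luciferase reporter cells receive test compound and are incubated 16 hr at 37 °C, 5% CO2; ONE-Glo added, 30 min room temperature, then luminescence read.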
# The depositor's hits bear a star; ? = inconclusive; · = not tested or not shown; ! = not confirmed by another sample; [ ] = another dose, or the depositor's remark. In the library only some 7.4% were active in any assay of this set; here they are far more common. Calls come from the whole dose curve; as a rule, active = well fitted curve in the direction sought with a large enough effect; inconclusive = small, poorly fitted or top-dose-only effect, or another doubt; inactive = no such curve, though single readings can be large; an effect the other way counts as inactive or inconclusive. Potency is the fitted concentration of half-maximal effect.
SMILES,FLuc modulator,SMN2 splice up,NPC1 promoter act,Rab9 prom act,Luc counter,ELG1 genotox
CCN(CC)C(=O)C1CCCc2c1[nH]c1ccc(Cl)cc21 (stereo not drawn),0.9%,3.55µM*,-5.5%,16.2%,0.8%,-5.2%
COc1ccccc1OCC(=O)Nc1cccc(S(=O)(=O)NC2=NCCCCC2)c1,-12.7%,·,-1.1%,0.3%,·,0.1%
COc1ccc(C(=O)N2CCC(c3nc4ccccc4s3)CC2)cc1Cl,-0.8%,·,·,·,·,·
Cc1ccc(-c2noc(-c3cccs3)n2)cc1,0.601µM*,12.6µM*,2.82µM*,0.794µM*,?,0.651µM*
CC1C=CCC2C(=O)N(c3cccc(C(=O)Nc4ccc(Br)cc4)c3)C(=O)C12 (stereo not drawn),?,·,1.1%,15.7%,·,-8.0%
COc1ccc(CCOC(=O)c2ccc(N)c([N+](=O)[O-])c2)cc1,-8.2%,·,-1.2%,0.7%,·,-5.5%
COC(=O)c1ccc(NC(=O)CCc2nnc3ccc(N4CCC5(CC4)OCCO5)nn23)cc1,0.5%,·,-1.7%,-2.6%,·,1.2%
O=C1CCN(CCc2ccccc2)CCN1[C@H](CSc1ccccc1)c1ccccc1,?,·,11.8%,8.5%,·,1.2%
Cc1nn(-c2nnc(NC3CCCCC3)nn2)c(C)c1Br,4.26µM*,12.6µM*,2.24µM*,2.24µM*,-23.6%,18.4µM*
CC(=Nc1cccc(C)c1)c1sc2ccccc2c1O,3.01µM*,12.6µM*,19.8%,?,-6.9%,9.2µM*
CCOc1cc(/C=C2/SC(=S)N(CC(=O)O)C2=O)ccc1OC(=O)c1cccs1,16.9µM*,·,4.5%,10.4%,·,-2.4%
COc1cccc(NC(=O)CN(C)C(=O)c2sc3cc(Cl)ccc3c2Cl)c1,4.4%,·,-2.2%,0.3%,·,-3.0%
COc1cccc(NC(=O)CN(C)C(=O)CNC(=O)c2sc3ccccc3c2Cl)c1,4.78µM*,·,19.3%,24.7%,·,13.3%
COc1nc(C)ccc1-c1noc(-c2ccccn2)n1,6.01µM*,8.91µM*,1.26µM*,0.562µM*,-21.6%,1.16µM*
Cc1ccc(N(CC(=O)N2CCN(c3cccc(C)c3C)CC2)S(=O)(=O)c2c(C)nn(C)c2C)cc1,-8.2%,-49.8%,·,·,·,·
CCOC(=O)Cc1c(C)nc2c(-c3ccccc3)c(C)[nH]n2c1=O,-11.7%,-17.1%,2.1%,1.9%,1.3%,-2.9%
CSCC[C@H](NC(=O)Cc1c(C)c2c(cc(C)c3c(C)coc32)oc1=O)C(=O)O,19µM*,·,-2.8%,-8.6%,·,1.0%
Cc1nc(-c2coc3cc(O)c(C)cc3c2=O)cs1,0.953µM*,25.1µM*,?,?,?,?
COC(=O)c1cccc(NC(=O)c2ccco2)c1,-17.7%,?,13.9%,13.3%,-2.1%,-0.4%
COc1cc(Cl)c(CNC[C@H]2O[C@@H](n3cnc4c(N)ncnc43)[C@H](O)[C@@H]2O)c(Cl)c1O,·,·,·,·,·,-2.9%
C[C@H](CO)N1C[C@H](C)[C@@H](CN(C)S(=O)(=O)c2cccs2)Oc2c(NC(=O)NC3CCCCC3)cccc2C1=O,·,·,·,·,·,-0.6%
Cc1cc(N2CCCC2)ccc1/C=C1\NC(=S)N(C)C1=O,13.5µM*,·,?,3.16µM*,-4.9%,9.6%
CCOC(=O)c1ccc(NC(=O)Nc2ccccn2)cc1,2.69µM*,·,2.51µM*,1.26µM*,-6.8%,?
N/C(=N\O)C1COc2ccccc2O1 (stereo not drawn),-1.0%,-11.9%,-6.7%,-2.8%,2.9%,6.0%
CCN(CC)c1ccc(/C=N/NC(=O)Nc2ccccc2)cc1,5.36µM*,20µM*,3.98µM*,3.16µM*,0.3%,-8.2%
SMILES,FLuc modulator,SMN2 splice up,NPC1 promoter act,Rab9 prom act,Luc counter,ELG1 genotox
COCCN(C(=O)CSc1nnc(Nc2ccc(C)cc2)s1)c1c(N)n(CC(C)C)c(=O)[nH]c1=O,10.7µM*,11.8%,-2.0%,-1.0%,-1.4%,2.2%
COc1nc2cc(C)ccc2cc1-c1noc(-c2cccnc2)n1,2.4%,-8.3%,5.5%,0.6%,4.0%,-0.4%
Cc1ccsc1/C=N/NC(=O)c1nnn(-c2nonc2N)c1C(C)C,16.9µM*,·,-2.6%,-1.2%,·,-1.5%
Cc1ccc(Cc2nc(-c3ccccn3)no2)cc1,10.7µM*,12.6µM*,1.78µM*,3.16µM*,-6.8%,?
CC(=O)c1ccc(OCc2cc(C(=O)N(C)CCOc3ccc(C)cc3)no2)cc1,9.53µM*,·,2.51µM*,3.98µM*,·,2.91µM*
CCc1ccc(C(=O)CSc2nc3cc(S(=O)(=O)N4CCOCC4)ccc3n2CC)cc1,13.5µM*,-7.7%,4.4%,0.7%,3.9%,4.7%
CCOc1ccc(N2C(=O)c3ccccc3NC2(C)CC)cc1 (stereo not drawn),·,·,?,3.55µM*,·,?
COCCn1c(=O)c(-c2ccc(OC)cc2)nc2cnc(Oc3ccc(OC)cc3)nc21,·,-0.3%,·,·,0.4%,·
CN1CCC(=O)N([C@H](CC#N)c2ccccc2)CC1,5.3%,·,2.3%,3.7%,·,3.2%
O=C(N/N=C/c1ccsc1)c1ccc2ccccc2n1,21.3µM*,27.3%,22.0%,?,-9.0%,12.8%
COc1cc(/C=C2/C(=O)NN(c3ccc(F)cc3)C2=O)cc(Cl)c1O,21.3µM*,·,-1.5%,-0.5%,·,-0.4%
CCc1cccc(NC(=O)C2CCCN2S(=O)(=O)c2ccc3nc(-c4ccccc4)[nH]c3c2)c1 (stereo not drawn),-13.3%,·,·,·,·,·
Cc1nc(NC(=O)Nc2ccc(Cl)cc2)sc1C,?,?,11.6%,3.16µM*,0.1%,9.7%
COc1ccc(CC(=O)Nc2cccc(C(=O)Nc3ccccc3C(=O)O)c2)cc1OC,16.9µM*,7.2%,1.2%,-9.0%,-2.3%,-1.3%
COc1ccc2nc(NC(=O)Nc3ccccc3)sc2c1,0.477µM*,0.891µM*,?,0.708µM*,-2.4%,?
CN(CC(=O)Nc1ccccc1Cl)C(=O)COC(=O)c1cc([N+](=O)[O-])ccc1N1CCOCC1,-0.4%,·,9.0%,-0.5%,·,2.2%
Cc1cc2oc(=O)c(CC(=O)NCCCN(C)C)c(C)c2c2occ(C(C)(C)C)c12,?,·,21.9%,-3.6%,·,0.6%
COCCn1c(SCC(=O)c2ccc3c(c2)OCCO3)nnc1-c1ccco1,-13.4%,17.9%,-3.9%,2.5%,-7.7%,-10.4%
